Measured values published in ChEMBL document CHEMBL3988442, “University of Dundee, Small-Polar-MMV Screening Library” (2021).

These compounds were tested against AMP-activated protein kinase, AMPK (Homo sapiens) (UniProt P54646+O43741+P54619+Q9UGJ0+Q9Y478+Q13131+Q9UGI9) (assay: AMP-dependent Kinase enzyme assay. An in vitro enzyme assay that detects ADP turnover that is directly proportional to AMPK activity. This uses naive AMPK that is activated during the assay with MK-8722). Details: 30 µM.
Assay type: functional
Design: scale not given: direction of the effect not stated beside the values

| SMILES | Percent Effect [%] |
| --- | --- |
| Cc1nc(N)nc(C)c1CC(=O)N1CCCN(CC2CC2)C(C(C)C)C1 (stereo not given) | -4.33 |
| CC(C)[C@@H]1CN(C(=O)C2(c3ccccc3)CCN(C)CC2)C[C@H]1C(=O)O | 3.48 |
| CC(C)(C)c1cc(=O)[nH]c(C2(N)CCCC2)n1 | 3.52 |
| CSc1nccc(N2CCC3(CCCN(CC4CC4)C3)C2)n1 (stereo not given) | 2.58 |
| NC1(c2nc(C(F)(F)F)cc(=O)[nH]2)CCCC1 | -4.13 |
| CNC(=O)[C@@H]1CN(Cc2ccccc2)C[C@H]1C(=O)c1ccc(F)cc1 | 12 |
| O=C(C1CC1)N1CCc2c(ncnc2N2CCN3CCCC3C2)C1 (stereo not given) | -5.38 |
| CCN1CCN(C(=O)COc2ccc(CN(C)S(C)(=O)=O)cc2)CC1 | -0.955 |
| CCc1cccc(NC(=O)CCN2CC=C(c3cnn(C)c3)CC2)c1 | 11.6 |
| CCc1ccc(OCC(=O)N2CCN(CC)CC2)cc1 | -0.678 |
| O=C(N1CCCC1)N1C[C@H]2CC[C@@H]1CN(Cc1ccncc1)C2 | 2.18 |
| COc1ccc(Cl)cc1CN(C)C(=O)CN1C(=O)CCC1C (stereo not given) | 6.65 |
| NC1(c2nc(C(F)(F)F)cc(=O)[nH]2)CCCCC1 | -5.09 |
| Cc1nc(CC(=O)N2CCCC[C@H](N(C)C)C2)cs1 | -2.31 |
| O=C(c1nc(=O)[nH]c2ccccc12)N1CCCC2(CCNC2)C1 (stereo not given) | 1.4 |
| CC(C)(C)c1cc(=O)[nH]c(C2(N)CCCCC2)n1 | 2.04 |
| CC(Cc1cccc(F)c1)NCc1cnc(N2CCN(C)CC2)nc1 (stereo not given) | 8.49 |
| CC(C)NC(=O)[C@H]1CN(Cc2ccccc2)C[C@@H]1C(=O)c1ccccc1 | 7.87 |
| CCOCCC(=O)N1C[C@H]2CC[C@@H]1CN(Cc1ccncc1)C2 | 3.36 |
| CS(=O)(=O)N1C[C@H]2CC[C@@H]1CN(Cc1ccncc1)C2 | 11.6 |

| SMILES | Percent Effect [%] |
| --- | --- |
| COc1ncnc(N)c1CNCCc1ccccc1 | -4.78 |
| Cc1nc(C(=O)N[C@H]2COC[C@@H]2N2CCCCC2)cs1 | 4.08 |
| COc1ccccc1CCN(C)Cc1nc(N)nc(N(C)C)n1 | -4.89 |
| CC(=O)Nc1ccc(-c2ccccc2CCN)cc1 | 3.13 |
| CS(=O)(=O)c1ccc(CC(=O)N2CCN3CCNC(=O)C3C2)cc1 (stereo not given) | -2.22 |
| Cc1cc(NCCc2c[nH]cn2)nc(-c2cccnc2)n1 | 1.96 |
| O=C(O)[C@H]1CN(Cc2ccccc2)C[C@@H]1C(=O)c1ccccc1 | 12.8 |
| Cc1ccc2c(CC(=O)N(C)CCN(C)C)c(C)[nH]c2c1C | -8.21 |
| COc1ccc(NC(=O)CCN2CC=C(c3cnn(C)c3)CC2)c(C)c1 | 6.63 |
| CC(=O)Nc1cccc(-c2ccccc2CCN)c1 | 4.86 |
| CC1CN(C)CCN1C(=O)Cc1cc(Cl)c2c(c1)OCCO2 (stereo not given) | 1.93 |
| CC(C)c1cc(N2CCC3(CCN(C)C3)C2)ncn1 (stereo not given) | -2.38 |
| Cc1cc(Cl)ccc1C(=O)C1CCCN(Cc2cnc(N(C)C)s2)C1 (stereo not given) | 3.99 |
| Cc1nn(C)c2nc(N3CCCCC3c3cccnc3)sc12 (stereo not given) | -3.14 |
| Cc1cc(C(=O)NCC(=O)N2CCOCC2)nn1C(C)(C)C | 8.45 |
| COC(=O)N1C[C@H]2CC[C@@H]1CN(Cc1ccncc1)C2 | 0.146 |
| O=C(N[C@H]1COC[C@@H]1N1CCCC1)c1csc(-c2cccs2)n1 | 2.31 |
| Cc1ccc(NC(=O)CNC(C)Cc2ccsc2)cc1F (stereo not given) | -6.2 |
| CCCc1nc(C(=O)N[C@H]2COC[C@@H]2N2CCN(C)CC2)cs1 | -1.36 |
| Cn1cc(C2=CCN(CCC(=O)NCc3ccc(Cl)cc3)CC2)cn1 | 6.44 |
